In the library only some 7.7% were active in any assay of this set; here they are far more common.
HCMV inh: inhibitors of human cytomegalovirus | HFF cells, HCMV-luciferase reporter, 72 h; active compounds read low | AID 1259415 | actives 4.5% (n = 410,000) | activity change, negative = inhibition, % at 57.5 µM; in the data active means activity change below about -60%; inconclusive means no clear call, values can overlap the other calls; inactive means above about -39%
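Luciferase read-out from HCMV-luciferase-infected HFFs (MOI 1 PFU/cell) 72 h post infection at 37C; compounds added after 16 h cell attachment; activity normalized between buffer-only basal and Salinomycin (10uM) inhibitor controls.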
FMDV antiviral: antivirals against foot and mouth disease virus; actives 1.2% (n = 410,000); FMDV antiviral cell-based qHTS; Potency, µM (titrated, usually from 57.9 µM), inactives show at the highest dose activity change, negative = inhibition, actives largely listed as inhibitors; calls by dose curve; tested in HEK293T cells; further: read-out not given here; potency means the concentration at half of the fitted maximal effect; nearly all actives have a fitted effect of over 45% in size
Sm TGR inh: S. mansoni TGR enzyme inhibition. purified TGR, DTNB reduction, TNB absorbance 405 nm. Potency, µM (top dose mostly 114 µM), for the others: top-dose activity change, negative = inhibition, hits mostly inhibitors. actives 3% (n = 360,000). AID 485364; further: potency means the concentration at half of the fitted maximal effect; nearly all actives have a fitted effect of over 60% in size
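TGR 20 nM + NADPH 100 uM (dispensed conc.), cpd preinc 15 min RT; start with NADPH (500 uM addition) then DTNB (15 mM addition). Kinetic TNB absorbance, 405 nm filter. Four-parameter Hill fit across titration.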
TbPYK inhibitor: T. brucei pyruvate kinase inhibition; Q57TT1; TbPYK enzyme, Kinase-Glo Plus ATP luminescence, 45 min; Potency, µM (titrated, usually from 76.8 µM), for the others: top-dose activity, negative = inhibition, most hits filed as inhibitors; actives 0.12% (n = 410,000); AID 624173; further: potency means the concentration at half of the fitted maximal effect; nearly all actives have a fitted effect of over 50% in size
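Luminescence from Kinase-Glo Plus, added after a 45-minute room-temperature reaction, served as the end-point read-out. The enzyme and substrate were preincubated with compound before ADP (130 uM final) initiated turnover. Concentration-effect curves came from normalized qHTS data.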
RE007 growth inh: less growth of the S. pombe RE007 Vpr strain | Potency, µM (titrated, usually from 92.2 µM), without a hit: top-dose activity change, negative = less growth, usual class: inhibitors | S. pombe RE007 Vpr strain, BacTiter-Glo ATP luminescence, 24 h | AID 651644 | actives 0.21% (n = 360,000); active means well fitted falling curve with a large enough effect; inconclusive means small, poorly fitted or top-dose-only effect; inactive means no such curve, though single readings can be large or run the other way; further: potency means the concentration at half of the fitted maximal effect; nearly all actives have a fitted effect of over 50% in size
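Fission yeast RE007 carrying one integrated HIV-1 vpr copy, seeded at OD 0.01 in PMG+AL medium with 23 nL pinned compound. Grown 24 h at 30 degrees; viability read by BacTiter-Glo luminescence after 5 min.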
Giardia FBPA inh: blocks Giardia fructose-bisphosphate aldolase activity | Potency, µM (top dose mostly 59.6 µM), without a hit: at the top dose activity, negative = inhibition, hits mostly inhibitors | AID 2451 | purified Giardia FBPA | actives 0.71% (n = 290,000); further: potency means the concentration at half of the fitted maximal effect; nearly all actives have a fitted effect of over 55% in size
Target sequence (A8B2U2 whole entry, looked up): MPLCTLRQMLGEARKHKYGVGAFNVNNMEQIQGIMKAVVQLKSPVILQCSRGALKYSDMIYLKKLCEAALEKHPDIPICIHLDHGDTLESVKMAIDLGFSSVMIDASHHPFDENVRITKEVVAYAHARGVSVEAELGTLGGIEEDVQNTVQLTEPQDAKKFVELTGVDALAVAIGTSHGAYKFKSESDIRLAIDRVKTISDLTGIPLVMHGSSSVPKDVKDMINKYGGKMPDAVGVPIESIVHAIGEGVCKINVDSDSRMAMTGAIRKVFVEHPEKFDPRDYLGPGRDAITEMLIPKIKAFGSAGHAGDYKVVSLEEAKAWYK
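40 nM FBPA preincubated 10 min at RT with compound (up to 57.5 uM final), then substrate plus GAPDH/TPI/NAD/arsenate coupling and diaphorase/resazurin added. Fluorescence read after 20 min at RT, 525/598 nm.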
* hit, by the source's call; [ ] = another dose, or the depositor's remark. Unless noted, the call rests on the fitted dose curve; in most records, active means well fitted curve in the direction sought with a large enough effect; inconclusive means small, poorly fitted or top-dose-only effect, or another doubt; inactive means no such curve, though single readings can be large; an effect the other way counts as inactive or inconclusive. On the % scale 0 is the no-effect control and ±100 the full control effect.

What do the screens show for `Cc1cc2c(nc1C)CCCCN2C[C@H](C)O/N=C1/[C@H]2O[C@@H]2[C@@H](O)[C@H]2[C@H]1CCn1c(=O)n(-c3ccccc3)c(=O)n12`?
Giardia FBPA inh: -0.2%[12.9 µM]

Results for C[C@H]1[C@@H](c2ccccc2)Oc2c(Cl)cccc2S(=O)(=O)N1C ?
HCMV inh: -19.2

What do the screens show for `COC(=O)[C@@H](Cc1c[nH]c2ccccc12)NC(=O)c1ccc2c(c1)OCO2`?
HCMV inh: -104.6*; FMDV antiviral: -2.4%; Sm TGR inh: -23.2%; TbPYK inhibitor: -16.5%; RE007 growth inh: -11.5%; Giardia FBPA inh: 2.6%

Results for COC(=O)CN1C(=O)N/C(=C/c2ccc(C)o2)C1=O ?
HCMV inh: -3.9; FMDV antiviral: -1.7%; Sm TGR inh: 28.2µM*; TbPYK inhibitor: -9.0%; RE007 growth inh: -6.5%; Giardia FBPA inh: inconclusive

What do the screens show for `CCCCNC(=O)CS(=O)Cc1nc(-c2cccc(Cl)c2)oc1C` (stereo not given)?
HCMV inh: -5.2; FMDV antiviral: 13.3%; Sm TGR inh: 31.6µM*; TbPYK inhibitor: -7.2%; RE007 growth inh: 2.8%; Giardia FBPA inh: -3.8%

How did Cc1cc(C(=O)OCC(=O)NC2CCCCC2C)c2ccccc2n1 (stereo not given) do in these assays?
HCMV inh: 2.5; FMDV antiviral: inconclusive; TbPYK inhibitor: 10.1%; RE007 growth inh: 0.9%

Results for CC(=O)N1CCC[C@H]1C(=O)NCC1Cc2cc(-c3cnccn3)cc(Cl)c2O1 (stereo not given in full) ?
FMDV antiviral: 2.5%

How did CC(/C=C/c1ccco1)=N/NC(=O)c1ccc(C)nc1 do in these assays?
HCMV inh: 51.5; FMDV antiviral: -5.1%; Sm TGR inh: 44.7µM*; TbPYK inhibitor: -2.6%; RE007 growth inh: 17.9%; Giardia FBPA inh: -23.6%

Results for CCSc1nnc2ccc(-c3ccc(C)cc3)nn12 ?
HCMV inh: 11.3; FMDV antiviral: 34.4%; Sm TGR inh: -0.3%; TbPYK inhibitor: 0.9%; RE007 growth inh: 16.0%; Giardia FBPA inh: -6.7%

Results for Nc1ccc(S(=O)(=O)Nc2nccc(/C=C/c3cccc(Br)c3)n2)cc1 ?
HCMV inh: -73.3*; FMDV antiviral: -20.4%; Sm TGR inh: -4.2%; TbPYK inhibitor: -7.7%; RE007 growth inh: -6.8%; Giardia FBPA inh: -0.4%

How did CS(=O)(=O)c1ccc(C(=O)OCC(=O)NC23CC4CC(CC(C4)C2)C3)cc1[N+](=O)[O-] do in these assays?
HCMV inh: 34.9; FMDV antiviral: 35.5µM*; Sm TGR inh: 2.82µM*; TbPYK inhibitor: -6.8%; RE007 growth inh: -3.2%; Giardia FBPA inh: 0.2%

What do the screens show for `O=C(CSc1nc2ccccc2nc1Cc1ccccc1)N1CCCc2ccccc21`?
HCMV inh: 11.5; FMDV antiviral: 16.1%; Sm TGR inh: 4.1%; TbPYK inhibitor: 1.5%

Results for CC(=O)N1CCN(c2ccc(NCc3ccc(-c4ccc(Br)cc4)o3)cc2)CC1 ?
HCMV inh: -80.1*; FMDV antiviral: inconclusive; TbPYK inhibitor: -28.3%

What do the screens show for `Cc1ccc(-n2nc3c([n+]2[O-])CCc2c-3no[n+]2[O-])cc1`?
HCMV inh: -77.8*; FMDV antiviral: 4.9%; Sm TGR inh: 0.7%; TbPYK inhibitor: 1.3%; RE007 growth inh: 3.8%; Giardia FBPA inh: -1.0%

Results for CN1c2cc(Cl)ccc2-c2nc(SCC(=O)Nc3ccc(F)cc3F)ncc2S1(=O)=O ?
HCMV inh: -63.3*; FMDV antiviral: inconclusive; Sm TGR inh: 8.4%; TbPYK inhibitor: -3.8%

How did Cc1nn(-c2ccccc2)c2c1cc1c(=O)n(C)c(=O)nc-1n2-c1cccc(Cl)c1 do in these assays?
HCMV inh: 27.5; FMDV antiviral: -13.7%; Sm TGR inh: 2.7%; TbPYK inhibitor: -2.9%

Results for CC(=O)c1ccc(C(=O)NCC2Cc3cccc(-c4ncccn4)c3O2)cc1 (stereo not given) ?
FMDV antiviral: 5.9%

How did CCOC(=O)c1c(-c2ccc(F)cc2)csc1NC(=O)C1CC=CCC1C(=O)O (stereo not given) do in these assays?
HCMV inh: 34.8; FMDV antiviral: 10.9%; TbPYK inhibitor: -27.3%; RE007 growth inh: 5.0%; Giardia FBPA inh: 21.0%

How did N#Cc1ccc(OCC(=O)NCCc2ccc(S(N)(=O)=O)cc2)cc1 do in these assays?
HCMV inh: -80.3*; FMDV antiviral: 10.7%; Sm TGR inh: 5.6%; TbPYK inhibitor: -0.9%; RE007 growth inh: -7.6%; Giardia FBPA inh: 5.4%

Results for Cc1ccc(S(=O)(=O)c2cn(Cc3ccccc3Cl)c3ccc(F)cc3c2=O)cc1 ?
HCMV inh: 0.5; FMDV antiviral: 10.1%; Sm TGR inh: 0.2%; TbPYK inhibitor: 3.1%

What do the screens show for `Cc1ccc(CN2CCNC(=O)C2CC(=O)O)o1` (stereo not given)?
HCMV inh: -5.1; FMDV antiviral: 2.0%; Sm TGR inh: 44.7µM*; TbPYK inhibitor: -2.0%; RE007 growth inh: 11.6%; Giardia FBPA inh: -7.6%

How did CC(=O)O[C@@H]1C(=O)[C@@]2(C)[C@H](O)C[C@H]3OC[C@]3(OC(C)=O)[C@@H]2[C@H](OC(=O)c2ccccc2)[C@@]2(O)C[C@H](OC(=O)[C@@H](O)[C@@H](NC(=O)c3ccccc3)c3ccccc3)C(C)=C1C2(C)C (stereo in doubt) do in these assays?
Giardia FBPA inh: -0.7%[21.7 µM]

What do the screens show for `Cc1c(Cl)cccc1NC(=O)CN1C(=O)CCn2nc(-c3cccn3C)cc21`?
HCMV inh: 25.7; FMDV antiviral: -6.7%; Sm TGR inh: -5.4%; TbPYK inhibitor: -1.3%

Results for CC1CCCN(CCCNC(=O)c2ccc3c(c2)N(Cc2ccc(F)cc2)C(=O)c2ccccc2S3=O)C1 (stereo not given) ?
HCMV inh: -21.9; FMDV antiviral: -15.6%; Sm TGR inh: -3.8%; TbPYK inhibitor: -2.0%; RE007 growth inh: -12.1%

Results for c1ccc(-c2csc3ncnc(N4CCOCC4)c23)cc1 ?
HCMV inh: -37.8; FMDV antiviral: -22.9%; Sm TGR inh: 1.0%; TbPYK inhibitor: -4.3%; RE007 growth inh: -18.2%; Giardia FBPA inh: 3.9%

How did CN(Cc1ccccc1)C(=O)c1[nH]cnc1C(=O)Nc1ccc(Cl)cc1 do in these assays?
HCMV inh: -31.2; FMDV antiviral: 0.0%; Sm TGR inh: -16.2%; TbPYK inhibitor: 0.1%; RE007 growth inh: -3.6%

What do the screens show for `CC(c1ccccc1)C1CC(=O)N(Cc2ccco2)C1=O` (stereo not given)?
HCMV inh: 7.1; FMDV antiviral: -5.2%; Sm TGR inh: 7.08µM*; TbPYK inhibitor: inconclusive; RE007 growth inh: 11.2%; Giardia FBPA inh: -1.5%

Assay outcomes (PubChem)
